Out of some 320,000 compounds screened, about 620 (0.19%) were called active. Inconclusive results (about 6%) are left out. This excerpt belongs to a sample that is enriched for actives. A number with no mark means an inactive call. No stated cut-off is given here; in the data, active means activation above about 80%; inconclusive means between about 30% and that limit; inactive means weaker than that.
target: Transient receptor potential cation channel subfamily V member 1 (Homo sapiens) (UniProt Q8NER1); test: HTS Assay for Compounds that Act as Agonists of the Vanilloid Receptor 1; conditions: TRPV1-expressing cells, Fluo-8 calcium influx, agonist mode; at 8.33 µM; hits give high values; further: 0% is about no effect
Source text: The transient receptor potential ion channel, family V, number 1, (TRPV1) is one of the most important molecular transducers of painful stimuli and a potential target for analgesic drug development. Although recent clinical trials with orthosteric antagonists have not produced a successful drug because of a hyperthermia side effect and their tendency to block thermal noxious pain, this ion channel is undeniably well placed in the pain pathway, and the idea of blocking pain signals before they enter the CNS is an excellent concept and of proven efficacy when TRPV1 agonists are used. We propose a new approach involving allosteric modulation to impose an activity-dependent constraint within the context of inflammation and tissue damage that would alter the responsiveness of the channel in a way that an orthosteric vanilloid antagonist cannot achieve. We believe that the allosteric modulator approach has not been explored for this target. The main goal of this proposal is to identify additional, new, potent allosteric modulators of TRPV1 that can be used to investigate TRPV1 function. Our recent report provides evidence of proof of concept, but the compounds are just at the edge of utility in terms of potency. […] The question of whether they can be used as analgesic agents is complex, but if suitable compounds are identified then testing for analgesic properties will be conducted. NIH Chemical Genomics Center [NCGC] NIH Molecular Libraries Probe Centers Network [MLPCN] MLPCN Grant: MH089480-1A1 Assay Submitter (PI): Michael Iadarola, National Institute of Dental and Cranofacial Research
Upon TRPV1 activation in TRPV1 cells, the channel opens and extracellular cations flow through the channel into the cytosol. A calcium binding dye (Fluo-8) becomes fluorescent when bound to calcium. This dye is pre-loaded into cells and is used as a marker for calcium influx. The amount of accumulated calcium is precisely quantified using the FDSS kinetic reader and the calcium dye. For the HTS assay, freshly prepared cells are plated at a density of 2000/well in 3 ul medium in 1536-well plates and cultured overnight at 35.5C. Cells will be loaded with 1 ul of the homogeneous calcium dye (ABD Bioquest) at room temperature for 40 to 90 minutes. Plates will be loaded into the FDSS kinetic reader and a 1 sec / cycle for 10 second baseline signal will be measured. Compound library will then be added with a pintool at 23 nl and measured kinetically for 3 minutes. This portion of the read is considered the agonist portion of the screen. Following the 3 minutes of incubation, an on board pipettor will deliver 1 ul of capsaicin for a final concentration equal to the EC20. Signal will be measured kinetically for an additional 2 minutes. This portion of the read is considered the allosteric enhancer portion of the screen. The FDSS reader has a standard filter set capable of measuring calcium bound Fluo-8 (ex=480 and em=520 nm).

Chain of Transient receptor potential cation channel subfamily V member 1 (Homo sapiens) (Q8NER1 whole entry, looked up): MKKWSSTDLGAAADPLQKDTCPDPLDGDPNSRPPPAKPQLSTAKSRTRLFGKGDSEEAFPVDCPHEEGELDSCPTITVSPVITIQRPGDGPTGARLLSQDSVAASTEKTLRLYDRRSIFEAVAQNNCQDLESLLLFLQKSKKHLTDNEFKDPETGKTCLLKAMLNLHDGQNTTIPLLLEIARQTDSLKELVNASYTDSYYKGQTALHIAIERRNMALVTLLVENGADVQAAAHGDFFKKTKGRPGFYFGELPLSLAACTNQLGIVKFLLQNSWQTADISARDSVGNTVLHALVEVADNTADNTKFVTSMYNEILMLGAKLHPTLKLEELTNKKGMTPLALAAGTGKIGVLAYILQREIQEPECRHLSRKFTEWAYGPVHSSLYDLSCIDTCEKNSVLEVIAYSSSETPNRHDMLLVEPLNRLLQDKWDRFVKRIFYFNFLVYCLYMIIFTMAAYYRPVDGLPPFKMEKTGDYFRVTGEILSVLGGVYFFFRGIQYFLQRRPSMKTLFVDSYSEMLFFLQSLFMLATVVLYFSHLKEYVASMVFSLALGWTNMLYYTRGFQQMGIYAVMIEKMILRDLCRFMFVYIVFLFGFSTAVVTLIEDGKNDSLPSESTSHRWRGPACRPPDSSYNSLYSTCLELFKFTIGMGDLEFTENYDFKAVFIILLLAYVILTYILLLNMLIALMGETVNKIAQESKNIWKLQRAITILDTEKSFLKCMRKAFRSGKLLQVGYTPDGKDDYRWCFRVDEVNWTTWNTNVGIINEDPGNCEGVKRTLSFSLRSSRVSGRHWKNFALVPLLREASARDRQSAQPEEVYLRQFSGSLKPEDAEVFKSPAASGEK

Row | Compound | activation
1 | CC(C)(C)C(=O)CSc1ccc(S(=O)(=O)N2CCCC2)cn1 | 0.185%
2 | CCN(CC(=O)Nc1ccccc1C(F)(F)F)C(=O)C1CCN(C(=O)Nc2ccccc2)CC1 | 1.3%
3 | CCOC(=O)c1ccc(NC(=O)c2cccnc2)cc1 | -0.797%
4 | COc1ccc2nc(NC(=O)c3ccc(Br)s3)sc2c1 | 97.1% (active)
5 | Cc1nonc1C1CCCN1C(=O)c1cc(COc2cccc(C(F)(F)F)c2)on1 (stereo not given) | 2.83%
6 | CCc1nc(C)ccc1OCC(=O)N(CC)CC | 2.63%
7 | COc1ccc(CSc2nc(N3CCOCC3)c3c(c2C#N)CC(C)(C)OC3)cc1 | 80.5% (active)
8 | CN(C)c1ccc(/C=C2\NC(=S)N(Cc3ccccc3)C2=O)cc1 | 82.1% (active)
9 | O=C(N/N=C/c1cccc(Br)c1)c1ccc(N2CCCC2=O)cc1 | 14.1%
10 | CCOC(=O)[C@H]1[C@H]2COc3ccc(OC)cc3[C@@H]2N2C(=O)c3ccc(F)cc3NC(=O)[C@@]12C | 88.1% (active)
11 | Cc1cccc(C(=O)Nc2ccc(CC(=O)O)cc2)c1 | 1.02%
12 | Cc1cccc(Nc2nnc(SCC(=O)c3c(N)n(C4CC4)c(=O)[nH]c3=O)s2)c1C | -1.01%
13 | Cc1cc(C)n2nc(C(=O)Nc3cccc(S(=O)(=O)N4CCOCC4)c3)nc2n1 | 0.0473%
14 | Cc1cccn2c(=O)c3cc(C(=O)NCCN4CCOCC4)c(=N)n(Cc4cccnc4)c3nc12 | 22.9%
15 | COc1ccc(CCn2c(=N)c(C(=O)NCC3CCCO3)cc3c(=O)n4cccc(C)c4nc32)cc1OC (stereo not given) | 4.61%
16 | CCc1ccc(C(=O)N2CCN(S(=O)(=O)c3sc(C(=O)O)c(C)c3C(=O)O)CC2)cc1 | 0.16%
17 | Cc1ccc(NC(=O)CCCNC(=O)c2ccc(Cl)cc2)cc1S(=O)(=O)N1CCCCC1 | 6.66%
18 | COc1ccc(CCC(=O)N2CCN(S(=O)(=O)c3ccc(OC)cc3)CC2)cc1 | 16.4%
19 | COc1cc(/C=N/NC(=O)c2ccc(N3CCCC3=O)cc2)ccc1O | 82.8% (active)
20 | CCOc1cc(/C=C/C(=O)OCC(=O)NCCN2C(=O)CSC2=O)ccc1OCC(C)C | 3.05%
21 | CC(C)N(Cc1nnc(-c2ccccc2Br)o1)C(=O)c1cc(Cl)nc2ccccc12 | 9.24%
22 | C=C(C)CNc1cc(S(=O)(=O)N2CCOCC2)ccc1Oc1ccccc1 | -6.07%
23 | COc1ccccc1Nc1nnc(SC(C)C(=O)NC2CC2)s1 (stereo not given) | 0.405%
24 | C/C(=N\NC(=O)c1cccc(N2CCCC2=O)c1)c1ccc(N)cc1 | -0.551%
25 | NC(=O)NC(CC(=O)NNC(=O)c1ccccn1)c1ccc(Cl)cc1 (stereo not given) | 0.614%

Row | Compound | activation
26 | COc1cc(OC)c(N2CC(C(=O)Nc3cc(Cl)ccc3N3CCOCC3)CC2=O)cc1Cl (stereo not given) | 1.31%
27 | O=C(Nc1cc(-c2ccccc2)nn1-c1ccccc1F)c1ccc([N+](=O)[O-])cc1 | -1.91%
28 | Cc1nc(-c2ccc(F)cc2)c(CC(=O)N(C)CC(=O)Nc2c(C)cccc2C)s1 | -1.54%
29 | CCC(C)(C)c1ccc(OCC(=O)N(C)C)c(C(C)(C)CC)c1 | 81.1% (active)
30 | CC1CCN(C2=NC(=O)/C(=C/c3ccc(O)cc3)S2)CC1 | 2.66%
31 | CCOC(=O)[C@@H]1[C@H]2COc3cc(OC)ccc3[C@H]2N2C(=O)N(c3ccc(F)cc3)C(=O)[C@]12C | -1.09%
32 | Cc1cc(C(=O)COc2ccccc2Cl)c(C)n1C1CC1 | 26.9%
33 | S=C(NNC(=S)NC1CC2CCC1C2)NC1CC2C=CC1C2 (stereo not given) | 3.31%
34 | Cc1ccc(S(=O)(=O)N(C)C)cc1NC(=O)CN1c2cccc3cccc(c23)S1(=O)=O | -5.6%
35 | O=C1/C(=C\c2ccsc2)NC(=S)N1c1ccccc1 | 2.57%
36 | O=C(CSc1ccccc1)Nc1cccc(S(=O)(=O)N2CCCCC2)c1 | 21.4%
37 | CC(C)CCN1CCC(C)(NC(=O)c2ccccc2)C1=O (stereo not given) | -3.6%
38 | O=C1NCCn2nc3ccccc3c21 | -1.33%
39 | COc1ccc(OC)c(/C=N/NC(=O)c2ccc[n+](CC(=O)c3ccccc3)c2)c1 | -2.79%
40 | CO[C@H]1[C@@H]2C=CO[C@@H](O[C@H]3O[C@@H](CO)[C@H](O)[C@@H](O)[C@@H]3O)[C@@H]2[C@@]2(CO)O[C@@H]12 | -3.6%
41 | COc1ccc(S(=O)(=O)N2CCOCC2)cc1NC(=O)CSc1cc(C)ccc1C | 18.3%
42 | Cc1ccc2ccc3c(c2n1)NS(=O)(=O)c1ccccc1-3 | -1.69%
43 | CCOc1ccc(NC(=O)COC(=O)C2CCC(=O)N2)c([N+](=O)[O-])c1 (stereo not given) | 2.66%
44 | CCCCn1nc(C(=O)Nc2cccc(C(=O)NC3CC3)c2)c2ccccc2c1=O | 17.8%
45 | Cc1ccsc1/C=C1\SC(N2CCOCC2)=NC1=O | 16.7%
46 | O=C(CN1CCc2ccccc2C1)Nc1cccc(S(=O)(=O)N2CCOCC2)c1 | 13.1%
47 | Cc1cnc(NC(=O)c2ccc(Cl)nc2)s1 | 1.7%
48 | Cc1ccc(C(=O)NCCNC(=O)c2ccccc2)cc1 | 12.5%
49 | CCC1CCC2(CC1)NC(=O)N(CC(=O)Nc1ccc(OC)cc1)C2=O (stereo not given) | 9.09%
50 | CCc1noc(C)c1C(=O)Nc1nc2ccc(OC)cc2s1 | 8.32%

Source: PubChem BioAssay AID540275 (National Center for Advancing Translational Sciences (NCATS), 2011)
